Laboratory results as given in PubChem BioAssay AID2685 (National Center for Advancing Translational Sciences (NCATS), 2010).
Hit rate of the full screen: of about 320,000 compounds, about 2,100 (0.66%) were called active. Not shown: some 53% with an inconclusive outcome. Calls follow the shape of the dose curve; as a rule, active = well fitted inhibition curve with a large enough effect in the signal ratio, with a control signal flat (not every such curve was filed as active); inconclusive = small, poorly fitted or top-dose-only effect, or effect the other way, or a change in a side signal; inactive = flat fitted curve, though single readings scatter; the % refers to the signal ratio. The list comes from a sample in which actives are over-represented; it also holds similar structures and randomly drawn compounds.

Assay: qHTS Assay for Lipid Storage Modulators in Drosophila S3 Cells;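 as to cell number change: cells counted by Cell Tracker Red CMTPX staining in the red channel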; as to lipid storage change, negative = inhibition: % is scaled to controls: 0 for no effect and ±100 for the full control effect
Details: BODIPY lipid droplet fluorescence, 18-24 h, cells fed with added oleic acid; cell number change: measured here: cell count max response; series mostly up to 46.1 µM
Method in brief: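 Drosophila S3 cells loaded with oleic acid (400 uM, as added) and compounds at several concentrations; lipid droplets imaged by 488-nm laser-scanning cytometry, 500–530 nm intensity and object ratio to cell channel. Percent activity normalized to 20 uM Triacsin C.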
Potency is read from the fitted curve at half-maximal effect.

| Structure (SMILES) | Potency | cell number change [%] | lipid storage change, negative = inhibition |
| --- | --- | --- | --- |
| O=C(Nc1ccncc1)C1CCN(S(=O)(=O)c2cccc(C(F)(F)F)c2)CC1 | inactive | -3.08 |  |
| O=C(CCCCCNC(=O)N1CCn2c1nc1ccccc12)N[C@@H](C(=O)O)c1ccccc1 | inactive | -11.9 |  |
| Cc1cc(OC(C)C(=O)NCC2CCC(C(=O)O)CC2)c2c(C)cc(=O)oc2c1 (stereo not drawn) | inactive | -0.291 |  |
| CC(C)CC(NC(=O)COc1ccccc1)C(=O)O (stereo not drawn) | inactive | 23.7 |  |
| CCCn1nc(C(=O)N2CCN(S(=O)(=O)c3ccc(C)c(C)c3)CC2)c2ccccc2c1=O | 11.6 µM (active) | 29.1 |  |
| O=C1Nc2ccccc2C1(O)Cc1ccncc1 (stereo not drawn) | 13 µM (active) | 1.32 |  |
| O=C(c1ccco1)N(Cc1ccc(Cl)cc1)C1CCS(=O)(=O)C1 (stereo not drawn) | inactive | 5.9 |  |
| COCCN(C(=O)c1ccccc1F)c1nc(-c2ccc(OC)cc2)cs1 | inactive | -17.2 |  |
| CCn1c(C)[n+](CC)c2ccc(S(=O)(=O)N(C)C)cc21 | inactive | 4.86 |  |
| O=C(Nc1nc2ccccc2[nH]1)c1cccc([N+](=O)[O-])c1 | inactive | -8.28 |  |
| Cc1ccc[n+](CC(=O)c2ccc(Br)cc2)c1 | 11.6 µM (active) | 14.7 |  |
| CCc1cc(C(=O)N2CCCC(CCC(=O)N3CCN(c4ccccn4)CC3)C2)no1 (stereo not drawn) | inactive | -4.75 |  |
| Cc1ccc(C)c(CN2CCC(CNC(=O)Nc3cccc(Cl)c3C)CC2)c1 | 25.9 µM (active) | -2.78 |  |
| CC(=O)c1cccc(NC(=O)/C=C/c2ccc([N+](=O)[O-])s2)c1 | inactive | -6.6 |  |
| COc1ccc(NS(=O)(=O)c2ccc3c(c2)N(C(C)=O)CC(C)S3)c(OC)c1 (stereo not drawn) | inactive | 6.52 |  |
| COc1ccc(OC)c(NS(=O)(=O)c2ccc(Cl)nc2)c1 | inactive | 7.58 |  |
| Cn1cnnc1SCC(=O)Nc1ccc(F)cc1F | inactive | -0.713 |  |
| COc1ccccc1NC(=O)/C(C#N)=C/c1cccnc1 | inactive | 14.4 |  |
| O=[N+]([O-])c1cccc(OCCN2CCC(Cc3ccccc3)CC2)c1 | inactive | 10.2 |  |
| CC12C(=O)N(n3cnnc3)C(=O)C1C1C=CC2C1 (stereo not drawn) | 18.4 µM (active) | 2.58 |  |
| COc1ccc(CCNc2nc(-c3cccnc3)nc3ccccc23)cc1OC | 9.2 µM (active) | 0.794 |  |
| COc1ccc(N2CCN(CC(=O)c3ccccc3)CC2)cc1 | inactive | 8.26 |  |
| CC(C)n1cnnc1SCC(=O)Nc1cccc(S(=O)(=O)N(C)c2ccccc2)c1 | inactive | -11.3 |  |

| Structure (SMILES) | Potency | cell number change [%] | lipid storage change, negative = inhibition |
| --- | --- | --- | --- |
| O=C1CNC(=O)N1CC(=O)N1CCCc2ccccc21 | 29.1 µM (active) | -34.5 |  |
| Cc1ccc(/C=C2/SC(=S)N(C3CCCCC3)C2=O)o1 | inactive | 14.1 |  |
| NC(=O)c1cc(S(=O)(=O)N2CCN(c3cccc(Cl)c3)CC2)cs1 | inactive | 14.3 |  |
| CNS(=O)(=O)c1cccc2cccnc12 |  | 10 | 11.3% [at 9.22 µM] (inactive) |
| COc1cccc(/C=C2\Sc3ccc(C(=O)NCc4cccnc4)cc3N(C)C2=O)c1 | inactive | -1.61 |  |
| CC(=O)c1cccc(NC(=O)CSc2nnc(-c3ccncc3)o2)c1 | inactive | 13.1 |  |
| CCc1ccc(NC(=O)C2=CC(c3cccs3)=NS(=O)(=O)N2C)cc1 | 20.6 µM (active) |  |  |
| O=S(=O)(c1ccc(-c2ccccc2)cc1)N1CCCCC1 | inactive | 14.2 |  |
| O=C(NCc1ccc(Cl)cc1)c1cc([N+](=O)[O-])ccc1Cl | inactive | 16.3 |  |
| COc1cccc2cc(C(=O)N3CCN(c4ccc(C)cc4C)CC3)c(=O)oc12 | inactive | 12.9 |  |
| CCCCC(C)n1[nH]c(=O)cc1N (stereo not drawn) | 25.9 µM (active) | -24.5 |  |
| CC(C)c1cccc(C2=CC(=O)C[C@H](c3ccc(F)cc3)C2)c1 | inactive | -1.84 |  |
| Cc1ccc2c(c1)/C(=C/c1ccc(F)cc1)C(=O)N2 | inactive | 18 |  |
| CC1=C(C(=O)Nc2ccc(C)cc2)C(c2ccc(N(C)C)cc2)NC(=O)N1 (stereo not drawn) | inactive | -1.82 |  |
| CCOC(=O)CN1NC2(CCC(C(C)(C)C)CC2)NC1=S (stereo not drawn) | inactive | 0.162 |  |
| COc1ccc(N(CC(=O)N/N=C/c2cc3ccc(OC)cc3nc2Cl)S(=O)(=O)c2ccccc2)cc1 | inactive | 5.98 |  |
| O=C(NCCN1C(=O)S/C(=C\c2cccnc2)C1=O)c1ccc([N+](=O)[O-])s1 | inactive | 0.268 |  |
| COc1ccc(C(C(=O)NC2CCCC2)N(Cc2cccnc2)C(=O)Cc2cccs2)c(OC)c1 (stereo not drawn) | 7.31 µM (active) | -10.9 |  |
| COc1ccc(NC(=O)C2C3C=CC4(O3)C2C(=O)N(CCN2CCCCC2)C4C(=O)NC2CCCC(C)C2C)cc1 (stereo not drawn) | 0.92 µM (active) | 27 |  |
| CSc1ccc(CN(C)C(=O)CSCC(=O)Nc2cc(C)on2)cc1 | inactive | 13.3 |  |
| O=C(NS(=O)(=O)Oc1cccc(Cl)c1Cl)OC[C@@H]1CCCN2CCCCC12 (stereo partly drawn) | inactive | -10.2 |  |
| O=C(Cc1c(Cl)cccc1Cl)Nc1ccc(S(=O)(=O)Nc2ncccn2)cc1 | inactive | 17.5 |  |
| O=C(Nc1ccc(NC(=O)c2ccc(Cl)cc2Cl)cc1)c1ccc2c(c1)OCO2 | 16.4 µM (active) | -0.901 |  |

| Structure (SMILES) | Potency | cell number change [%] | lipid storage change, negative = inhibition |
| --- | --- | --- | --- |
| Cc1ccsc1-c1nc(CN2CCCC2c2ccc(F)cc2)c(C)o1 (stereo not drawn) | inactive | 4.95 |  |
| CC(=O)Nc1ccc(NC(=S)NC(=O)/C=C/c2ccco2)cc1 | 4.61 µM (active) | -27.7 |  |
| O=C(CCN1C(=O)/C(=C/c2ccccc2)SC1=S)N[C@@H](CO)Cc1ccccc1 | inactive | -19.2 |  |
| CCOC(=O)CC(/C(C)=N\O)c1ccccc1 (stereo not drawn) | inactive | -0.923 |  |
| Cc1ccc([N+](=O)[O-])cc1NC(=O)CN(C)CCOc1ccccc1 | inactive | 12 |  |
| COc1ccc(NC(=O)C2=CC(c3ccc(C)cc3)=NS(=O)(=O)N2C)cc1 | 5.17 µM (active) | 4.61 |  |
| COc1cc(-c2nc(CCNC(=O)c3ccco3)cs2)cc(OC)c1OC | 18.4 µM (active) | -3.07 |  |
| O=C(CN1CCCCC1)N1CCCc2ccccc21 | inactive | 7.83 |  |
| NC(=O)C1CCN(CC(=O)Nc2ccccn2)CC1 | inactive |  |  |
| CCn1c(=O)c2sccc2n2c(CCCC(=O)NC3CCN(Cc4ccccc4)CC3)nnc12 | inactive |  |  |
| O=c1ccc(-c2ccc(S(=O)(=O)N3CCN(c4cccc(Cl)c4)CC3)o2)n[nH]1 | inactive | 7.08 |  |
| COc1ccc(N2CCN(CC(O)COc3ccc4c(c3)CCC4)CC2)cc1 (stereo not drawn) | inactive | 10.4 |  |
| CC1CCN(C(=O)c2ccc3c(c2)NC(=O)/C(=C/c2ccccc2)S3)CC1 | inactive | 3.29 |  |
| CS(=O)(=O)N(CC(=O)N1CCCCC1)c1ccc(Cl)c(C(F)(F)F)c1 | inactive | 0.64 |  |
| CC(=O)Nc1ccc(S(=O)(=O)Nc2ncccn2)cc1 | inactive | 3.3 |  |
| Cc1cccc(C(CC(=O)N2CCCCC2)c2ccccc2)c1O (stereo not drawn) | inactive | -18.8 |  |
| Cc1ccc(N2CCN(/N=C/c3ccccc3)CC2)cc1 | inactive | -1.14 |  |
| Cc1ccc(OCC(=O)NCCCNC(=O)c2ccncc2)cc1 | inactive | 0.901 |  |
| CC(C)(C)NC(=O)C1CC(=O)N(CCc2ccc(F)cc2)C1 (stereo not drawn) | inactive | 23 |  |
| Cc1cccc(N2C(=O)c3ccc(C(=O)Nc4c[nH]c(=O)[nH]c4=O)cc3C2=O)c1 | inactive | -0.423 |  |
| COc1ccc(Cl)cc1NC(=O)CN(C)CC(=O)Nc1ccccc1-c1ccccc1 | inactive | 22.9 |  |
| COc1ccc(/C=C2\CCc3ccccc3C2=O)cc1O | inactive | -1.8 |  |
| CCCN1CCN(CCCNC(=O)c2ccc3nc(N4CCC(C)CC4)sc3c2)CC1 | inactive | -11.1 |  |

| Structure (SMILES) | Potency | cell number change [%] | lipid storage change, negative = inhibition |
| --- | --- | --- | --- |
| Cc1cc(F)ccc1S(=O)(=O)N1CCCOC1CNC(=O)C(=O)NC1CCCC1 (stereo not drawn) | inactive | 13.2 |  |
| O=C(NCCOc1nc(N2CCCCC2)nc(N2CCCCC2)n1)Nc1ccccc1 | inactive | 0.327 |  |
| O=C(OCC(=O)N(C1CCCCC1)C1CCCCC1)c1ccc(O)cc1 | inactive | 3.31 |  |
| COc1cccc(CC(NC(C)=O)C(=O)NC2CCN(C(=O)c3ccc(Cl)cc3)CC2)c1 (stereo not drawn) | 3.26 µM (active) | -13.3 |  |
| Cn1c(=O)n(CC(=O)O)c(=O)c2c1nc1n2CCCN1Cc1ccccc1 | inactive | 6.57 |  |
| COc1ccc(CCNC(=O)c2cc3c(=O)n4ccccc4nc3n(CCCN3CCOCC3)c2=N)cc1OC | inactive | 3.54 |  |
| COc1ccc(S(=O)(=O)N2CCC(C(=O)N[C@@H](C)C(=O)NCc3ccc(F)cc3)CC2)cc1 | inactive | 13.5 |  |
| COc1ccc(CCNC(=O)COc2ccc(S(=O)(=O)N3CCOCC3)cc2)cc1 | inactive |  |  |
| COc1ccc(OC)c(N(CC(=O)NCCSCc2ccco2)S(=O)(=O)c2ccc(OC)c(OC)c2)c1 | inactive | -16.6 |  |
| O=C1ON=C(c2ccccc2)/C1=C/c1ccccc1 | inactive | -8.78 |  |
| CN(c1ccc(C(=O)Nc2ccccc2C(=O)N2CCOCC2)cc1)S(C)(=O)=O | inactive | -16 |  |
| CS(=O)(=O)c1cccc(C(=O)NCc2ccccc2)c1 | inactive |  |  |
| OCCN(Cc1ccccc1)Cc1ccccc1F | inactive | -24.2 |  |
| Cc1ccc(S(=O)(=O)NCc2ccccc2)cc1C(=O)N1CCCCCCC1 | inactive | -10.2 |  |
| Cc1ccc(C)c(NC(=S)NCC(c2ccccc2)N(C)C)c1 (stereo not drawn) | inactive |  |  |
| Cc1cc(NC(=O)CSc2nc(=O)n3cc(Cl)ccc3n2)no1 |  | 13.5 | 0.863% [at 0.0737 µM] (inactive) |
| CCOC(=O)C1CCN(C(=O)Cn2cnc3sc(C)c(S(=O)(=O)N4CCC(C)CC4)c3c2=O)CC1 | 0.58 µM (active) | 14.4 |  |
| CC1(C)CC2CC(C)(CN2S(=O)(=O)c2ccc(C(=O)Nc3ccc(Cl)c(S(=O)(=O)N4CCOCC4)c3)cc2)C1 (stereo not drawn) | 5.8 µM (active) |  |  |
| CC(=O)N1CCCc2cc(S(=O)(=O)Nc3ccc(C)cc3C)ccc21 | inactive | 19.8 |  |
| COc1cc(/C=N/NC(=O)c2ccc(CN3c4cccc5cccc(c45)S3(=O)=O)cc2)cc(OC)c1O | inactive | -26.4 |  |
| CC(C(=O)Nc1ccc(F)c(F)c1F)N(C)Cc1cccs1 (stereo not drawn) | inactive | 25.5 |  |
